High-throughput results: PubChem BioAssay, National Center for Advancing Translational Sciences (NCATS)
This is a sample that favours compounds with a hit; in the whole collection about 6.5% have one here.
LASV entry inh: qHTS for Inhibitors of binding or entry into cells for Lassa Virus; Lassa virus pseudotype entry inhibition, cell reporter; Potency, µM (highest dose often 37.9 µM), without a hit: at the top dose activity change, negative = inhibition, most hits filed as inhibitors; 300,000 compounds, 1.2% hits; calls by dose curve; tested in HEK293 cells; further: potency means the concentration at half of the fitted maximal effect; nearly all actives have a fitted effect of over 50% in size
VACV Venus inh: qHTS for Stage-Specific Inhibitors of Vaccinia Orthopoxvirus: Venus Reporter Primary qHTS; AID 720580, 2013; Vaccinia virus Venus reporter expression, fluorescence; 330,000 compounds, 0.46% hits; Potency, µM (series often up to 36.5 µM), inactives show at the top dose activity change, negative = inhibition, hits mostly inhibitors; calls by dose curve; tested in A549 cells; further: potency means the concentration at half of the fitted maximal effect; nearly all actives have a fitted effect of over 30% in size
HCMV inh: qHTS Assay for inhibitors of the human cytomegalovirus (HCMV); activity change, negative = inhibition, % at 57.5 µM; 410,000 compounds, 4.5% hits; HFF cells, HCMV-luciferase reporter, 72 h; stronger effect = lower value; in the data active means activity change below about -60%; inconclusive means no clear call, values can overlap the other calls; inactive means above about -39%
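After 16 h attachment at 37C, HFF cells received test compound and HCMV-luciferase (1 PFU/cell); reporter luminescence read 72 h later, data normalized against buffer-only and known inhibitor Salinomycin.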
MARV entry inh: qHTS for inhibitors of binding or entry into cells for Marburg Virus; Marburg virus pseudotyped entry inhibition, cell reporter; Potency, µM (doses to about 37.8 µM), inactives show at the highest dose activity change, negative = inhibition, hits mostly inhibitors; 300,000 compounds, 1.8% hits; calls by dose curve; tested in HEK293 cells; further: potency means the concentration at half of the fitted maximal effect
Vaccinia mCherry: qHTS for Stage-Specific Inhibitors of Vaccinia Orthopoxvirus: mCherry Reporter Primary qHTS; Vaccinia virus mCherry reporter infection, fluorescence; Potency, µM (series often up to 36.5 µM), without a hit: top-dose activity change, negative = inhibition, usual class: inhibitors; 310,000 compounds, 0.63% hits; AID 720579, 2013; calls by dose curve; tested in A549 cells; further: potency means the concentration at half of the fitted maximal effect; nearly all actives have a fitted effect of over 35% in size
FMDV inh: High Throughput Screening for Foot and Mouth Disease Virus Antivirals; 410,000 compounds, 1.2% hits; Potency, µM (highest dose often 57.9 µM), inactives show top-dose activity change, negative = inhibition, most hits filed as inhibitors; AID 1159524, 2015; FMDV antiviral cell-based qHTS; calls by dose curve; tested in HEK293T cells; further: read-out not given here; potency means the concentration at half of the fitted maximal effect; nearly all actives have a fitted effect of over 45% in size
Numbers without * were called inactive; i = inactive; u = inconclusive; x = no result shown; ! = not active in a repeat; [ ] = dose if it differs, or a comment. On the % scale 0 is the no-effect control and ±100 the full control effect.

SMILES	LASV entry inh	VACV Venus inh	HCMV inh	MARV entry inh	Vaccinia mCherry	FMDV inh
O=C(c1ccccc1F)N1CC(=O)N2[C@@H](CO)[C@H](c3ccc(Br)cc3)[C@@H]2C1	x	x	14	x	x	x
CCN(c1ccccc1)S(=O)(=O)c1ccc(C(=O)Nc2nnc(C3CC3)o2)cc1	u	-28%	-69*	u	-28%	-17%
CNc1nc2cnc(Nc3cccc(OC)c3)cc2n1Cc1ccc(OC)c(OC)c1	x	x	24	x	x	x
COc1ccc(N2CC(O)(c3ccc(F)cc3)[N+]3=C2CCCC3)cc1 (stereo not given)	12%	-3%	-81*	-3%	-13%	-25%
COc1ccc(C(C)(C)C)cc1S(=O)(=O)N1CCC(C(N)=O)CC1	1%	-5%	-34	0%	-22%	30%
Cc1ccc(N=C2NC(=O)CS2)c(C)c1	5%	-17%	-10	-3%	x	0%
CC(C)(CO)N1CCN(C(=S)Nc2ccccc2)CC1	x	-2%	-9	x	i	22µM*
O=C(CSc1ccccc1)NCc1ccc2c(c1)CCN2C(=O)c1ccc(F)cc1	u	-9%	4	x	i	-3%
COCCn1c(=O)c(CCc2ccccc2)nc2cnc(N(C)C)nc21	x	x	x	x	x	7%
COc1ccc(CC(=O)Nn2c(-c3ccccc3)nc3ccccc3c2=O)cc1	u	-15%	-2	u	-22%	u
CCc1ccc(-n2nc(C)c3c(C)cc(=O)n(CC(=O)Nc4ccc(OC)c(OC)c4)c32)cc1	2%[46.1 µM]	4%	37	x	-12%	-8%
O=C(NNC(=O)C12CC3CC(CC(C3)C1)C2)c1ccccn1	7.9µM*	u	-107*	10µM*	10µM*	u
Cc1ccc(Cn2c(SCc3ccc(C(=O)NC4CCCC4)cc3)nc3ccncc32)cc1	-26%[46.1 µM]	u	-74*	8%[46.1 µM]	u	u
Cc1cc2nccc(-c3ccc(Cl)cc3Cl)n2n1	x	x	-70*	x	x	31%
CCc1ccc(NC(=O)Nc2ccc3c(c2)N(C)C(=O)CS3)cc1	x	-13%	-69*	x	0%	-7%
Cc1ccc([C@H]2C[C@H](O)[C@@H](n3cc(-c4ccc(F)cc4)nn3)CN2C(=O)C2CCCCC2)cc1	x	-25%	-21	u	4%	-32%
O=C(NCc1ccc(F)cc1)C(c1ccc(F)cc1)N(C(=O)c1csnn1)C1CC1 (stereo not given)	-2%[46.1 µM]	-5%	6	u	i	5%
CCOC(=O)c1cnc2ccc(OC)cc2c1NCc1ccccc1	25%	-3%	-16	u	-23%	-7%
CCOC(=O)OC[C@H]1O[C@H](c2ccc(C(C)=O)cc2)C=C[C@H]1Oc1ccc(-c2ccccc2)cc1	u	x	x	3%[14.2 µM]	x	x
CSc1ccc(NC(=O)Nc2cccn(Cc3ccccc3F)c2=O)cc1	x	u	-81*	x	u	-14%
Clc1ccc2c(c1)C(N1CCNCC1)=Nc1ccccc1O2	u	u	-38	10µM*!	-23%	2%
O=C(NC1CCCCCCC1)c1ccco1	20%	x	44	u	x	34%
CCCS(=O)(=O)c1nc(S(=O)(=O)c2ccc(C)cc2)c(NCc2ccccc2Cl)s1	-7%[46.1 µM]	-14%	30	u	i	30%
O=C1NC(=S)N/C1=C/c1cccc2ccccc12	x	x	3	0%	x	48%
Cc1ccc(C)c(-c2[nH]ncc2CN2CCCC(CO)(Cc3ccccc3C)C2)c1 (stereo not given)	x	1%	-8	25µM*	-18%	-25%
SMILES	LASV entry inh	VACV Venus inh	HCMV inh	MARV entry inh	Vaccinia mCherry	FMDV inh
Cc1ccc(S(=O)(=O)N(C)c2ccc(C(=O)Nc3cccc(C)n3)cc2)cc1	-14%	-18%	-77*	u	-17%	25µM*
CC(C)C(=O)NCCc1nc(-c2ccccc2Cl)no1	x	-11%	-60*	x	-13%	-4%
CCN([C@H](CO)CC(C)C)S(=O)(=O)c1ccccc1	x	-10%	5	x	-27%	-7%
CCCCCCCC[n+]1cccc2c3ccccc3ccc21	x	u	-97*	x	-27%	u
Cc1nn(C)c2c1c(C(F)(F)F)cc(=O)n2C(C)C(=O)N1CCN(c2ccccc2)CC1 (stereo not given)	6%[46.1 µM]	-13%	4	x	-8%	u
CC(C)(CNC(=O)c1cnn(-c2ncc3c(n2)-c2ccccc2CC3)c1C1CC1)N1CCOCC1	x	-10%	x	x	i	-13%
CCN(CC)CCCOC(=O)C(OC(C)C)(c1ccccc1)c1ccccc1	16µM*	x	-37	12µM*	x	u
O=C(C1CCN(S(=O)(=O)c2cccc3nonc23)CC1)N1CCN(c2ccc(F)cc2)CC1	-19%[46.1 µM]	-3%	-14	-13%[46.1 µM]	-8%	0%
Nn1cnc2c(c1=O)C1(CCCCC1)Cc1ccccc1-2	2%	u	-6	u	u	u
CCCCN(CCCC)Cc1cc(=O)oc2cc(C)cc(C)c12	1%[46.1 µM]	1%	-20	x	14%	-17%
c1ccc2[nH]c(CSc3nnc(-c4ccncc4)o3)nc2c1	4%	u	-22	-1%	x	u
O=C(Nc1ccc(Oc2ccc(NC(=O)Nc3ccccc3Cl)cc2)cc1)Nc1ccccc1Cl	u	-16%	-62*	u	-14%	-10%
C=Cc1ccc(Cn2c(C(=O)O)c(CNCCc3ccccc3)c3ccc(C)cc32)cc1	4%[46.1 µM]	u	-90*	x	-19%	-18%
COc1ccc(C(=O)Nc2ccc(Cl)c(S(=O)(=O)Nc3ccccc3OC)c2)cc1	u	u	-93*	2.8µM*	u	-9%
Cc1ccc(C2(CCNS(=O)(=O)c3ccc(C)cc3)CCOC(C(C)C)C2)cc1 (stereo not given)	u	-22%	-22	6.5µM*	-6%	-3%
COCCNCCCOc1ccc(C)cc1Br	x	-18%	7	x	-1%	6%
COc1ccc(Cl)cc1NC(=O)CSc1ccc2nnc(CCNS(=O)(=O)c3ccccc3)n2n1	-10%[46.1 µM]	-4%	2	x	-9%	-18%
C[C@@H]1CN([C@H](C)CO)C(=O)CCCn2nncc2CO[C@@H]1CN(C)C(=O)Nc1ccccc1	x	x	-9	x	x	x
Cc1ccccc1NC(=O)c1ccc(F)c(S(=O)(=O)N(C)C2CCCCC2)c1	u	-23%	-94*	x	-17%	u
Cc1ccc(NC(=S)Nc2ccccn2)c(C)c1	u	-16%	-21	4µM*	i	30%
Cc1ccnc(NC(=O)c2sc3ccccc3c2Cl)c1	u	-11%	15	1.6µM*	-5%	u
O=C(O)c1cc(-c2ccc(Cl)s2)nc2ccccc12	u	11%	-2	11µM*	-10%	19%
CCN(CC)CCOCCOC(=O)C1(c2ccccc2)CCCC1	u	-26%	-16	16µM*	-12%	-16%
CCc1cc(C(=O)NNC(=O)CCl)sc1C	u	x	-64*	u	x	15%
